HT1080 IDH1KD tx – HT-1080 IDH1 knockdown cell toxicity (counter line); HT-1080 IDH1 knockdown viability, ATP luminescence, 48 h; Potency, µM (top dose mostly 46.1 µM), hits mostly cytotoxic; hit rate 2% among 360,000
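In this qHTS, HT-1080 cells depleted of IDH1 are exposed for 48 h at 37 °C to compound titrations. Toxicity is scored from CellTiter-Glo luminescence, with DMSO as full viability and medium alone as none.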
DT40 TDP1 no CPT – qHTS for Inhibitors of human tyrosyl-DNA phosphodiesterase 1 (TDP1): qHTS in cells in absence of CPT. Potency, µM (top dose mostly 46.2 µM), usual class: inhibitors. DT40 Tdp1-/- hTDP1 cells, no CPT, ATP luminescence, 48 h. hit rate 15% among 420,000. AID 686978, 2013; note: nearly all actives have a fitted effect of over 55% in size
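Seeded 400 DT40-hTDP1 cells/well (vehicle DMSO, no 20 nM CPT); pinned compounds; ≥48 hr at 37 °C; CellTiter-Glo luminescence as viability measure.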
TDP1 cell CPT – growth inhibition of DT40 Tdp1-/-;hTDP1 cells with camptothecin (screen for TDP1 inhibitors). chicken DT40 Tdp1-/-;hTDP1 cells + 20 nM CPT, ATP luminescence, 48 h. Potency, µM (top dose mostly 46.2 µM), most hits filed as inhibitors. hit rate 12% among 420,000; note: nearly all actives have a fitted effect of over 55% in size
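Chicken DT40 Tdp1-/- cells complemented with human TDP1, 400 cells/well, exposed to compounds plus 20 nM camptothecin for at least 48 h at 37 C; viability read as ATP content by CellTiter-Glo luminescence.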
HT1080-NT tox – kills 2HG-producing HT-1080-NT fibrosarcoma cells; HT-1080-NT fibrosarcoma viability, CellTiter-Glo ATP luminescence, 48 h; Potency, µM (doses to about 46.1 µM), hits mostly cytotoxic; hit rate 1.6% among 360,000; AID 686970;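 note: NT is the 2HG producing partner of a matched IDH1 knockdown line; nearly all actives have a fitted effect of over 55% in size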
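Toxicity toward the 2HG-producing NT line was scored as %Activity, normalised to DMSO and no-cell wells, from CellTiter-Glo luminescence after 48 hours' treatment.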
uPA generation – blocks generation of uPA at the cell surface | Potency, µM (highest dose often 38.3 µM), most hits filed as inhibitors | hit rate 0.31% among 330,000 | cell surface uPA generation assay, qHTS; active = well fitted inhibition curve with a large enough effect; inconclusive = small, poorly fitted or top-dose-only effect; inactive = no such curve, though single readings can be large or run the other way; tested in mouse RAW 264.7 cells; note: nearly all actives have a fitted effect of over 55% in size
IL1B secr inh – blocks inflammasome-driven IL-1 beta release. THP-1 LPS/ATP IL-1B secretion, AlphaLISA, 16 h; hits give low values. activity change, % at 57.5 µM. hit rate 4.7% among 360,000; in the data active = activity change below about -50%; inconclusive = mostly about -30% to -49%
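THP-1 cells pretreated 1 hr with compounds (up to 57.5 uM final), then stimulated with LPS (250 ng/mL final) plus ATP (1.25 mM final); secreted IL-1B measured by AlphaLISA after 16 hr, decreased signal indicating inhibition.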
Large screens that a line does not name were inactive. This is a sample that favours compounds with a hit; in the whole collection about 19% have one here. Unless noted, calls come from the whole dose curve; as a rule, active = well fitted curve in the direction sought with a large enough effect; inconclusive = small, poorly fitted or top-dose-only effect, or another doubt; inactive = no such curve, though single readings can be large; an effect the other way counts as inactive or inconclusive.

COc1ccc(NC(=O)CC(c2ccc(F)cc2)c2ccc(OC)cc2)cc1 (stereo not drawn)	DT40 TDP1 no CPT 15µM, TDP1 cell CPT inconclusive
C[C@H]1CN([C@@H](C)CO)S(=O)(=O)c2ccc(Br)cc2O[C@H]1CN(C)C(=O)Cc1ccccc1	DT40 TDP1 no CPT inconclusive, TDP1 cell CPT inconclusive (no result: uPA generation)
OCc1cccc(-c2csc(C(O)c3ccco3)n2)c1 (stereo not drawn)	TDP1 cell CPT inconclusive (no result: uPA generation)
Cc1cccc(C(=O)Nc2ccc(NC(=O)CN3CCOCC3)cc2)c1	none
COc1ccc(-c2cc(C(=O)NCc3ccc(C)cc3)c3cc(C(C)C)ccc3n2)cc1	DT40 TDP1 no CPT inconclusive (no result: HT1080 IDH1KD tx, HT1080-NT tox, uPA generation, IL1B secr inh)
Cc1ccc(C(=O)OC(C)C(=O)NC2CCCCC2)cc1S(=O)(=O)N1CCCCC1 (stereo not drawn)	DT40 TDP1 no CPT inconclusive, TDP1 cell CPT inconclusive
CC(C)(C)NC(=O)C(c1ccc(F)cc1)N(Cc1ccco1)C(=O)c1csnn1 (stereo not drawn)	TDP1 cell CPT inconclusive
Cc1cc(C)c(NC(=O)c2c(C)oc3c2C2=NCCN2C=N3)c(C)c1	DT40 TDP1 no CPT 16.4µM, TDP1 cell CPT 16.4µM (no result: HT1080 IDH1KD tx, HT1080-NT tox, uPA generation, IL1B secr inh)
O=C(OCc1cn([C@H]2C[C@H](c3ccc(Cl)cc3)N(CC3CCCCC3)C[C@@H]2O)nn1)c1ccccc1	none (no result: uPA generation)
C[C@H]1O[C@@H](O[C@H]2[C@@H](O)C[C@H](O[C@H]3[C@@H](O)C[C@H](O[C@H]4CC[C@@]5(C)[C@H](CC[C@@H]6[C@@H]5C[C@@H](O)[C@]5(C)[C@@H](C7=CC(=O)OC7)CC[C@]65O)C4)O[C@@H]3C)O[C@@H]2C)C[C@H](O)[C@@H]1O	HT1080 IDH1KD tx 0.0366µM, DT40 TDP1 no CPT 0.596µM, TDP1 cell CPT 0.841µM, HT1080-NT tox 0.231µM, IL1B secr inh -62.7
O=C(Nc1ccc(Nc2ccccc2)cc1)c1c(Cl)cccc1Cl	HT1080 IDH1KD tx inconclusive, DT40 TDP1 no CPT 21µM, TDP1 cell CPT inconclusive, IL1B secr inh -87
CC(C)OC(=O)/C(=C/c1ccco1)c1ccccc1	none (no result: IL1B secr inh)
Cc1cccc(C)c1NC(=O)C(c1ccncc1)N1CCN(CCN(C)C)CC1 (stereo not drawn)	none (no result: uPA generation)
CCN(CC)C(=O)Cn1c(=O)n(CC2CCC(C(=O)NC)CC2)c(=O)c2sccc21 (stereo not drawn)	none (no result: HT1080 IDH1KD tx, HT1080-NT tox, uPA generation, IL1B secr inh)
O=C(N/N=C/c1ccc(O)cc1)c1ccc(COc2cc(Cl)ccc2Cl)o1	HT1080 IDH1KD tx inconclusive, DT40 TDP1 no CPT inconclusive, TDP1 cell CPT inconclusive, HT1080-NT tox inconclusive
CCCC1=Nc2cc(C(=O)NCCOC)ccc2Sc2ccccc21	DT40 TDP1 no CPT 0.58µM, TDP1 cell CPT inconclusive (no result: HT1080 IDH1KD tx, HT1080-NT tox, uPA generation, IL1B secr inh)
O=C(CC[C@H]1O[C@@H](n2ccc(=O)[nH]c2=O)[C@H](O)[C@@H]1O)NC1CCN(Cc2ccccc2)C1 (stereo partly drawn)	none (no result: uPA generation)
CC1CCCCC1NC(=O)COC(=O)c1ccc2c(c1Cl)C(=O)c1ccccc1C2=O (stereo not drawn)	none
c1ccc(CN2C3=NCCN3c3ccccc32)cc1	none
CC(C)CNC(=O)C1(C)CCCN1C(=O)c1cccnc1Oc1ccccc1 (stereo not drawn)	none (no result: uPA generation)
Cc1ccc(-c2cc(C(F)F)nc(S(C)(=O)=O)n2)cc1	HT1080 IDH1KD tx 20.6µM, DT40 TDP1 no CPT 1.3µM, TDP1 cell CPT 0.92µM, HT1080-NT tox 23.1µM, IL1B secr inh -102.2
Cc1noc(C)c1C(=O)Nc1nc(-c2ccc([N+](=O)[O-])cc2)cs1	DT40 TDP1 no CPT inconclusive, TDP1 cell CPT inconclusive
COc1cccc(C2c3c(-c4cc(Cl)c(C)cc4O)n[nH]c3C(=O)N2Cc2cccnc2)c1 (stereo not drawn)	HT1080 IDH1KD tx inconclusive, DT40 TDP1 no CPT 16µM, TDP1 cell CPT inconclusive, HT1080-NT tox inconclusive, IL1B secr inh inconclusive
CC(C)CCn1c(=O)c2sccc2n2c(CCCC(=O)Nc3ccc(C(C)C)cc3)nnc12	DT40 TDP1 no CPT 15µM, TDP1 cell CPT inconclusive (no result: HT1080 IDH1KD tx, HT1080-NT tox, uPA generation, IL1B secr inh)
Cn1c(=O)n(C)c2cc([N+](=O)[O-])c(N3CCN(C(=O)c4ccccc4)CC3)cc21	DT40 TDP1 no CPT 18µM, TDP1 cell CPT 15µM
CCCCn1nnnc1C(c1ccnc2ccccc12)N1CCN(C/C=C/c2ccccc2)CC1 (stereo not drawn)	DT40 TDP1 no CPT 20.6µM, TDP1 cell CPT 20.6µM, HT1080-NT tox inconclusive (no result: uPA generation)
Cc1ccc(C(=O)O)cc1NC(=O)CSc1ncnc2sc3c(c12)CCC3	TDP1 cell CPT inconclusive
O=C(NCC(c1cccnc1)N1CCN(c2ccc(F)cc2)CC1)c1ccc(F)cc1 (stereo not drawn)	DT40 TDP1 no CPT 16.4µM, TDP1 cell CPT inconclusive

High-throughput results (PubChem)
